Measurements published in PubChem BioAssay (Tox21).
“And” between values parts separate entries of the source, which are not always exact repeats. Equal values may be shown once. Records with an inconclusive call do not appear. A call without a number means that no potency is given here. A structure can be active in one record and inactive in another. The source made the active and inactive calls. Unless noted, calls follow the shape of the dose curve; as a rule, active = well fitted curve in the direction sought with a large enough effect in the repeat runs; inconclusive = weak or mixed curves; inactive = no such curve, though single readings can be large; an effect the other way counts as inactive or inconclusive.

Key:
[1] = biological target: Luciferin 4-monooxygenase (Photinus pyralis) (UniProt P08659); assay: qHTS assay to identify small molecule inhibitors of firefly luciferase (AID 1224835); also: nearly all actives have a fitted effect of over 25% in size; also: potency is read from the fitted curve at half-maximal effect
Outline: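 Inhibition of purified Photinus luciferase is measured by luminescence. Substrate levels (D-luciferin, ATP) sit at their KM values. Each compound is tested in a concentration series.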

[2] = qHTS assay to identify small molecule agonists of the constitutive androstane receptor (CAR) signaling pathway - cell viability counter screen (AID 1224836); also: nearly all actives have a fitted effect of over 45% in size
Outline: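 Viability read-out: CellTiter-Fluor fluorescence after 23 h compound exposure at 37 C/5% CO2 in double-stable HepG2-CYP2B6-hCAR cells, with PK11195 present at 0.75 uM final; compounds tested in 15-point titration.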

[3] = biological target: Nuclear receptor subfamily 1 group I member 3 (Homo sapiens) (UniProt Q14994); assay: qHTS assay to identify small molecule antagonists of the constitutive androstane receptor (CAR) signaling pathway (AID 1224838); also: nearly all actives have a fitted effect of over 40% in size
Outline: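 Inhibition of CITCO-driven (50 nM final) CYP2B6 reporter expression is measured in HepG2 cells stably carrying hCAR. Fifteen compound concentrations are applied for 24 h at 37 C, followed by luciferase luminescence.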

[4] = biological target: Nuclear receptor subfamily 1 group I member 3 (Homo sapiens) (UniProt Q14994); assay: qHTS assay to identify small molecule agonists of the constitutive androstane receptor (CAR) signaling pathway (AID 1224839); also: nearly all actives have a fitted effect of over 15% in size; also: potency is read from the fitted curve at half-maximal effect
Outline: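 Luminescence read-out (ONE-Glo, 30 min, room temperature) from double-stable HepG2-CYP2B6-hCAR cells exposed 24 h to 15-point compound series in presence of 0.75 uM PK11195 final.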

[5] = qHTS assay to identify small molecule antagonists of the estrogen related receptor signaling pathway with the pleiotropic PPARgamma coactivator (PGC) from Tox21 10K library - cell viability counter screen (AID 1224840; active = well fitted cell-killing curve with a large enough effect in the repeat runs, not every such curve was filed as active; also: nearly all actives have a fitted effect of over 40% in size; also: potency is read from the fitted curve at half-maximal effect)
Outline: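 Readout: fluorescence intensity from CellTiter-Fluor after 30 min at 37 C/5% CO2. Preceded by 17.5 h treatment of PGC/ERR cells with DMSO-dissolved compounds, added 6 h post-seeding.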

[6] = qHTS assay to identify small molecule antagonists of the estrogen related receptor signaling pathway with the pleiotropic PPARgamma coactivator (PGC) from Tox21 10K library (AID 1224841; call rule not given here; also: actives are mostly falling curves and most rising ones were filed inactive; nearly all actives have a fitted effect of over 50% in size; also: potency is read from the fitted curve at half-maximal effect)
Outline: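 One-Glo luminescence, measured after half an hour at room temperature, quantified reporter output of PGC/ERR cells. These had been plated at 2,000 per well, incubated 6 h, dosed with compounds in DMSO, then kept 18 h at 37 C.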

[7] = qHTS assay to identify small molecule agonists of the estrogen related receptor signaling pathway with the pleiotropic PPARgamma coactivator (PGC) from Tox21 10K library (AID 1224842); also: nearly all actives have a fitted effect of over 15% in size; also: potency is read from the fitted curve at half-maximal effect
Outline: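 Luminescence from One-Glo (30 min, room temperature) measured after PGC/ERR cells had 18 h at 37 C with pinned compound (23 nL in DMSO). Cells had been seeded at 2,000 per well and pre-incubated 6 h.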

[8] = biological target: Thyrotropin receptor (Homo sapiens) (UniProt P16473); assay: qHTS assay to identify small molecule agonists of the thyroid stimulating hormone receptor (TSHR) signaling pathway (AID 1224843; calls by dose curve; also: nearly all actives have a fitted effect of over 45% in size)
Outline: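 A cell-based cAMP HTRF format was run in TSHR-transfected HEK293 cells, 800 per well. Treatment: 30 min, room temperature. Detection: 1 h with labelled cAMP and anti-cAMP cryptate. Concentration-response over 15 points, three replicates.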

[9] = qHTS assay to identify small molecule agonists of H2AX (AID 1224845; active = well fitted activation curve with a large enough effect in the signal ratio in the repeat runs, not every such curve was filed as active; the % refers to the signal ratio; also: potency is read from the fitted curve at half-maximal effect)
Outline: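 Phospho-H2AX Ser139 measured by HTRF (ex 320 nm; em 665 and 620 nm) after 24 hr antibody incubation. Compounds, 15 concentrations, 0.76% DMSO, were applied to CHO-K1 cells for 3hr at 37C before lysis.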

[10] = qHTS assay to identify small molecule antagonists of the estrogen related receptor (ERR) signaling pathway from Tox21 library (AID 1224848); also: nearly all actives have a fitted effect of over 50% in size; also: potency is read from the fitted curve at half-maximal effect
Outline: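 ERR cell line, 2,000 cells/well. 6 h settle, then compound (DMSO) added; 18 h at 37 C; ONE-Glo luminescence after 30 min RT.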

[11] = qHTS assay to identify small molecule agonists of the estrogen related receptor (ERR) signaling pathway from Tox21 library (AID 1224849; calls by dose curve; also: nearly all actives have a fitted effect of over 15% in size); settings: ERR reporter cell line, ONE-Glo luciferase, 18 h
Outline: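 Luciferase activity in ERR pathway reporter cells served as the agonist readout; exposure lasted 18 h at 37 C, with ONE-Glo detection after 30 min at room temperature.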

[12] = qHTS RealTime-Glo MT Cell Viability Assay in HepG2 cells - 24 hour (AID 1224867); also: nearly all actives have a fitted effect of over 50% in size; also: potency is read from the fitted curve at half-maximal effect
Outline: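 Luminescence read-out: viable HepG2 cells reduce a prosubstrate to a NanoLuc substrate, giving a signal proportional to live cell number. Reads taken at 0, 8, 16, 24, 32 and 40 h of compound exposure at 37 C.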

[13] = qHTS RealTime-Glo MT Cell Viability Assay in HEK293 cells - 32 hour (AID 1224868); also: nearly all actives have a fitted effect of over 50% in size; also: potency is read from the fitted curve at half-maximal effect
Outline: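 Nonlytic real-time viability readout: viable cells convert prosubstrate to NanoLuc substrate, giving luminescence proportional to live cell number. HEK293, 600 cells/well, compound added after 5 h, continuous culture at 37 C.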

[14] = A CellTox Green Cytotoxicity Assay to monitor cytotoxicity in HEK293 cells - 0 hour (AID 1224869); also: nearly all actives have a fitted effect of over 50% in size
Outline: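 Real-time, in one plate: 600 HEK293 cells/well with dead-cell DNA dye, pinned compound after 5 h, 37 C incubation over 40 h; viable cells give no appreciable fluorescence.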

[15] = qHTS RealTime-Glo MT Cell Viability Assay in HepG2 cells - 40 hour (AID 1224870); also: nearly all actives have a fitted effect of over 50% in size; also: potency is read from the fitted curve at half-maximal effect
Outline: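 Real-time viability: cells seeded at 600 per well together with NanoLuc and cell-permeant prosubstrate, compounds added after 5 h incubation. Luminescence tracked at 0, 8, 16, 24, 32 and 40 h of exposure.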

[16] = qHTS assay to identify small molecule antagonists of the constitutive androstane receptor (CAR) signaling pathway - cell viability counter screen (AID 1224837); also: nearly all actives have a fitted effect of over 45% in size; also: potency is read from the fitted curve at half-maximal effect
Outline: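 CITCO at 50 nM final was added alongside compounds (15 concentrations) to double-stable hCAR/CYP2B6-2.2kb HepG2 cells. Following 23 hr at 37 C, cell viability was quantified by CellTiter-Fluor fluorescence intensity.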

[17] = qHTS assay to identify small molecule agonists of the hypoxia (HIF-1) signaling pathway - cell viability counter screen (AID 1224844; calls by dose curve; also: nearly all actives have a fitted effect of over 50% in size; also: potency is read from the fitted curve at half-maximal effect)
Outline: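 In this counter screen, HRE-bla ME-180 cell viability after 17 hrs of compound exposure at 37C was read by CellTiter-Glo luminescence, multiplexed with the beta-lactamase reporter measurement.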

[18] = qHTS assay to identify small molecule agonists of H2AX - cell viability counter screen (AID 1224847; calls by dose curve; also: nearly all actives have a fitted effect of over 30% in size; also: potency is read from the fitted curve at half-maximal effect)
Outline: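 CHO-K1 wt, 1000 cells/well, o/n 37C; cpds 15 conc, 3 h 37C, 0.76% DMSO; CellTiter-Glo, 30 min RT, luminescence.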

[19] = qHTS assay to identify small molecule agonists of the hypoxia (HIF-1) signaling pathway (AID 1224846; active = well fitted activation curve with a large enough effect in the signal ratio in the repeat runs, not every such curve was filed as active; the % refers to the signal ratio)
Outline: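 ME-180 HRE-bla reporter cells; compounds in DMSO, 17 h at 37C; read-out beta-lactamase via CCF4-AM FRET.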

Luciferin 4-monooxygenase (Photinus pyralis), sequence (P08659 whole entry, looked up): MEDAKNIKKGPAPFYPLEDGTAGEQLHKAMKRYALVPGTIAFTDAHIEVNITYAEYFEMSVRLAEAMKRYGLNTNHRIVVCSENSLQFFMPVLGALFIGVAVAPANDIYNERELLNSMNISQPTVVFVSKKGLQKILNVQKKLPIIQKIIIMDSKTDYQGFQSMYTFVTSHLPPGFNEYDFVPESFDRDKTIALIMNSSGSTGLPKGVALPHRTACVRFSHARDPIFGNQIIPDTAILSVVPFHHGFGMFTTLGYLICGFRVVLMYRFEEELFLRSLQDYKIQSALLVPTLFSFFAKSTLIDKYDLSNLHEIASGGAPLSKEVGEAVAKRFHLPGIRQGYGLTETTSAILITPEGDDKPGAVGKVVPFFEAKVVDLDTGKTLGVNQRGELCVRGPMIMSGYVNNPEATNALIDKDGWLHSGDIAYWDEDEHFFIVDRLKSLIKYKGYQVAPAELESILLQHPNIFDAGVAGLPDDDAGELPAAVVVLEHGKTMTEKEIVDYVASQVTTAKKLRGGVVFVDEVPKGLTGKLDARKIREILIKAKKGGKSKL
Nuclear receptor subfamily 1 group I member 3 (Homo sapiens), sequence (Q14994 whole entry, looked up): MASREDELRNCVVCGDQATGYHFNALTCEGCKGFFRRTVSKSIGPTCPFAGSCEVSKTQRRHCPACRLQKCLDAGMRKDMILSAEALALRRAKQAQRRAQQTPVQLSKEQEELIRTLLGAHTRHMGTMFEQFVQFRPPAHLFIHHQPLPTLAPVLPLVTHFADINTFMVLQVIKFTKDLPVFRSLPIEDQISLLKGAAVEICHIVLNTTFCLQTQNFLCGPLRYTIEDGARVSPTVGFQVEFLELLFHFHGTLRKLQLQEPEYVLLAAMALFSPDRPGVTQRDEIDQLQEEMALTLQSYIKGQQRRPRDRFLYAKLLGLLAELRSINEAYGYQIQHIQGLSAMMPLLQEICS
Thyrotropin receptor (Homo sapiens), sequence (P16473 whole entry, looked up): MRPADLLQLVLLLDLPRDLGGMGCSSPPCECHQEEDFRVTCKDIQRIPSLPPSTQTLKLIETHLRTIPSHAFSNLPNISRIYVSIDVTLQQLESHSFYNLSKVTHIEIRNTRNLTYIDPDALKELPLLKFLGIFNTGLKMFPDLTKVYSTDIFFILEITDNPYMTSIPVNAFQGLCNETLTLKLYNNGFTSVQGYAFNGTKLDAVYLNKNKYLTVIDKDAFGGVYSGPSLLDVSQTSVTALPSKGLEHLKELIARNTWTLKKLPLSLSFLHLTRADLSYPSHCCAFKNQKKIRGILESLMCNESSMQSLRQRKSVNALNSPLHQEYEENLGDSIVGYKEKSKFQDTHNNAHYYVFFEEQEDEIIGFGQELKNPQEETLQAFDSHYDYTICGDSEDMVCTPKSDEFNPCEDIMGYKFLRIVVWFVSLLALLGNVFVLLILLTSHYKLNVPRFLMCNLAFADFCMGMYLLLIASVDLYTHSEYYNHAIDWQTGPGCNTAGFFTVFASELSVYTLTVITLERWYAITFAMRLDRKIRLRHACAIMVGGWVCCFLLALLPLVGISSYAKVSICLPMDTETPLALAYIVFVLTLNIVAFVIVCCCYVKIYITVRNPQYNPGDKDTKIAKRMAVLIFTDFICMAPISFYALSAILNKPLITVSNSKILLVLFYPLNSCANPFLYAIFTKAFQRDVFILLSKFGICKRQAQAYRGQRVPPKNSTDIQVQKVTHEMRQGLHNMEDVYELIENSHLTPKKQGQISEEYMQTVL

SMILES	Potency [1]	Potency [2]	Potency [3]	Potency [4]	Potency [5]	Potency [6]	Potency [7]	Potency [8]	Potency [9]	Potency [10]	activity change, positive = activation ([11]; at 92.4 µM (top of the series))	Potency [12]	Potency [13]	Potency [14]	Potency [15]	Potency [16]	Potency [17]	Potency [18]	Potency [19]	activity change, positive = activation ([11]; at 42.5 µM (top of the series))
C=CC(=O)OCCCCCCOC(=O)C=C	inactive	inactive	inactive	inactive	48.6 µM (active)	inactive	21.7 µM (active)	inactive	114 µM (active)	inactive	-0.87% (active) and -57.5% (active)	inactive and 43.6 µM (active)	49 µM (active)	inactive	inactive					
CCc1cc(C(C)(C)C)c(O)c(C(C)(C)C)c1	inactive	inactive	inactive	inactive and 12.2 µM (active)	inactive			inactive				inactive		inactive	inactive	inactive	inactive			
OCCOCCN1CCN(C(c2ccccc2)c2ccc(Cl)cc2)CC1 (configuration not stated)	inactive and 27.5 µM (active)		inactive	inactive	47.9 µM (active) and inactive			inactive				48.3 µM (active) and inactive	6.08 µM (active) and inactive	inactive	48.3 µM (active) and inactive			125 µM (active) and inactive		
CCCCN(CCO)CCCC	inactive		inactive	inactive	inactive	inactive	inactive	inactive	inactive	inactive	1.42% (inactive)	inactive	inactive	inactive	inactive	inactive	inactive	inactive	inactive	
CC(=O)Nc1ccc(C(=O)CCl)cc1	inactive	inactive			inactive			inactive	inactive			inactive	inactive and 24.5 µM (active)	inactive	inactive and 24.5 µM (active)	inactive	inactive and 11 µM (active)	inactive	inactive	
Cc1ccc(S(=O)(=O)Oc2ccc(N=Nc3ccc(-c4ccc(N=Nc5c(O)ccc6cc(S(=O)(=O)O)cc(S(=O)(=O)O)c56)c(C)c4)cc3C)cc2)cc1	63.5 µM (active) and 23.2 µM (active)		inactive	inactive	19.4 µM (active) and 20 µM (active)	17.3 µM (active)	inactive		inactive	27.4 µM (active)	-34.2% (inactive)		inactive	inactive		27.4 µM (active) and 31.6 µM (active)		45.2 µM (active) and 29.3 µM (active)		-13.6% (inactive)
CN1C(=O)c2ccc([N+](=O)[O-])cc2C1=O	inactive	inactive	inactive	inactive	inactive	inactive	inactive	inactive	inactive	inactive	7.36% (inactive)	inactive		inactive	inactive	inactive			inactive	
